Assay [1] in a line: P-glycoprotein substrates identified in KB-8-5-11 adenocarcinoma cell line, qHTS therapeutic library screen (AID 1346987). Further: nearly all actives have a fitted effect of over 65% in size. Further: potency means the concentration at half of the fitted maximal effect. On activity change, negative = cytotoxicity: series mostly up to about 44 µM. The method in brief:
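Human cervical adenocarcinoma KB-8-5-11 cells, selected in colchicine to over-express P-gp and assayed without it, were exposed for 72 h to titrated compounds. An ATP-based luminescent viability signal gave AC50.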
For orientation: qHTS replaces the single test concentration by a dilution series.

Assay [2] in a line: NS1 protein of Zika virus - qHTS assay to identify small molecule inhibitors in human HEK 293 cells (AID 1347053). Further: series mostly up to about 46 µM; nearly all actives have a fitted effect of over 55% in size. The method in brief:
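Compound-treated (1 h pre-infection) HEK 293 cells infected with ZIKV MR766, MOI = 0.5; after 24 h at 37 C, NS1 read by TR-FRET; data normalized to uninfected and infected controls.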

Assay [3] is described as follows: qHTS of pediatric cancer cell lines to identify multiple opportunities for drug repurposing: Primary screen for TC32 cells (AID 1347089). Further: nearly all actives have a fitted effect of over 60% in size. The method in brief: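 Luminescent ATP read-out (CellTiter-Glo) of metabolically active TC32 cells after 48 h exposure. Concentration-response curves came from 11-point (MIPE, 0.78 nM–46 µM) or 8-point (NPC, 0.59 nM–46 µM) primary titrations; follow-up used 11 points.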

Results filed as inconclusive are left out. Where a call stands in place of a potency, no number is given. Unmarked numbers belong to inactive results. Calls of active or inactive are those of the source. The call rests on the fitted dose curve; in most records, active means well fitted curve in the direction sought with a large enough effect; inconclusive means small, poorly fitted or top-dose-only effect, or another doubt; inactive means no such curve, though single readings can be large; an effect the other way counts as inactive or inconclusive.

In the case of `CC1=CC(=O)[C@]2(O[C@@H]3O[C@@H](C)[C@H](O)[C@@H](O)[C@H]3OC(=O)/C=C/c3ccccc3)C=CO[C@@H](O[C@@H]3O[C@H](CO)[C@@H](O)[C@H](O)[C@H]3O)[C@H]12`, the Potency entry in assay [1] is “inactive”.

Regarding `CC(C)CN(C[C@@H](O)[C@H](Cc1ccccc1)NC(=O)O[C@@H]1CO[C@H]2OCC[C@H]21)S(=O)(=O)c1ccc(N)cc1`, the Potency result in assay [1] is “inactive”.

As for `C/C=C1\[C@H](O[C@@H]2O[C@H](CO)[C@@H](O)[C@H](O)[C@H]2O)OC=C2C(=O)OCCc3ccc(O)c(c3)Oc3ccc(cc3)CCOC(=O)C[C@H]21`, the Potency result in assay [1] was “inactive”.

Take `C[C@@H]1C(=O)O[C@H]2[C@@H](O)C34[C@H]5C[C@@H](C(C)(C)C)C36[C@@H](OC(=O)[C@@H]6O)O[C@@]4(C(=O)O5)[C@@]12O` (some centres not stated): in assay [1], the Potency result is “inactive”.

With `COC(=O)C1=CO[C@@H](O[C@@H]2O[C@H](CO)[C@@H](O)[C@H](O)[C@H]2O)[C@H]2[C@@H]1CC(OC)O[C@@H]2C` (some centres not stated), in assay [1], the Potency result was “inactive”.

`C/C(=C/CO)CC[C@@H]1[C@@](C)(O)CCC2C(C)(C)CCC[C@]21C` (some centres not stated): in assay [1], the Potency entry is “inactive”.

`CC(C)(O)C1CCC(C)(C2CCC3(C)C4CCC5C(C)(C(=O)OC6OC(CO)C(O)C(O)C6O)C(O)CC(O)C56CC46CCC23C)O1` (configuration not stated): in assay [1], the Potency result is “inactive”.

For `CC1(C)CC[C@]2(C(=O)O[C@@H]3O[C@H](CO[C@@H]4O[C@H](CO)[C@@H](O)[C@H](O)[C@H]4O[C@@H]4O[C@H](CO)[C@H](O)[C@H](O)[C@H]4O)[C@@H](O)[C@H](O[C@@H]4O[C@H](CO)[C@@H](O)[C@H](O)[C@H]4O)[C@H]3O)CC[C@]3(C)C(=CCC4[C@@]5(C)CC[C@H](O[C@@H]6OC[C@@H](O)[C@H](O)[C@H]6O)[C@@](C)(C(=O)O)C5CC[C@]43C)[C@@H]2C1` (some centres not stated), the outcome in assay [1] was “inactive [at 9.29 µM]”.

Take `CC1C=CC2CCCCC2C1CCC1CC(O)CC(=O)O1` (configuration not stated): the Potency result in assay [1] was “inactive”.

`Cc1ccc(C)c(OCCn2cc(C(=O)O)c3ccccc32)c1`: the Potency result in assay [1] was “inactive”.

Regarding `O=C(CSc1nc2c(c(=O)n1-c1ccccc1)SCC2)Nc1ccc(-c2ccccc2)cn1`, the Potency in assay [1] is 82 nM (active).

For `CCc1cnn2c(NCc3ccc[n+]([O-])c3)cc(N3CCCCC3CCO)nc12` (configuration not stated), in assay [1], the Potency was 206 nM (active).

As to `Cc1ccc(C(=O)N(CCCN)C(c2nc3cc(Cl)ccc3c(=O)n2Cc2ccccc2)C(C)C)cc1` (configuration not stated), the Potency in assay [1] is 517 nM (active).

Turning to `C=CC(=O)Nc1cccc(Nc2nc(Nc3ccc(N4CCN(C(C)=O)CC4)cc3OC)ncc2C(F)(F)F)c1`, the Potency in assay [1] was 20600 nM (active).

Turning to `C=C[C@]1(C)C[C@H](O)[C@@H]2[C@H](OC(=O)[C@@H]2C)C1/C(C)=C/O[C@@H]1O[C@H](CO)[C@@H](O)[C@H](O)[C@H]1O` (some centres not stated), the Potency entry in assay [1] is “inactive”.

On to `c1ccc(-c2csc(N3CCOCC3)n2)cc1`, for which the Potency result in assay [1] is “inactive”.

With `C[C@@H]1CC[C@]2(C(=O)O[C@@H]3O[C@H](CO)[C@@H](O)[C@H](O)[C@H]3O)CC[C@]3(C)C(=CCC4[C@@]5(C)C[C@@H](O)[C@H](O)[C@](C)(C(=O)O)C5CC[C@]43C)[C@@H]2[C@]1(C)O` (some centres not stated), the Potency entry in assay [1] is “inactive”.

As to `O=C(Nc1ccc(S(=O)(=O)Nc2ccccc2Cl)c(Cl)c1)c1ccccn1`, the Potency result in assay [1] is “inactive”.

In the case of `Cc1[nH]c2ccccc2c1CCNC(=O)c1ccccc1F`, the Potency entry in assay [1] is “inactive”.

As to `CC1(C)CCC[C@]2(C)[C@H]3CC(=O)O[C@]3(C)CC[C@@H]12`, in assay [1], the Potency result was “inactive”.

`CCc1cc(CN2CC(C(=O)O)C2)sc1-c1noc(-c2ccc(Oc3ccccc3)cc2)n1`: in assay [1], the Potency result is “inactive”.

In the case of `CC(=O)O[C@@H]1[C@@H](O)[C@H](C)O[C@@H](O[C@H]2[C@@H]3C=CO[C@@H](O[C@@H]4O[C@H](CO)[C@@H](O)[C@H](O)[C@H]4O)[C@@H]3[C@@]3(CO)O[C@@H]23)[C@@H]1OC(=O)/C=C/c1ccccc1`, the Potency entry in assay [1] is “inactive”.

Regarding `CC(=O)N1CCN(Cc2ccc([C@H](C)Nc3nccc(N4C(=O)OC[C@@H]4C(C)C)n3)cc2)CC1`, the Potency result in assay [1] was “inactive”.

Turning to `C(#Cc1nc2ncccc2nc1OCCN1CCCC1)c1ccccc1`, in assay [1], the Potency was 6510 nM (active).

For the molecule `CC(C)=CCC/C(C)=C/Cc1ccc(O)c(C2OC(=O)c3cc(C(=O)O)cc(O)c32)c1O` (configuration not stated), the Potency result in assay [1] was “inactive”.

As to `C=C[C@H]1C(O[C@@H]2O[C@H](CO)[C@@H](O)[C@H](O)[C@H]2O)OC=C2C(=O)N3CCc4c([nH]c5ccccc45)[C@H]3C[C@H]21` (some centres not stated), the Potency result in assay [1] is “inactive”.

As to `CC(=O)C1=C(C)N(c2cccc(C(F)(F)F)c2)C(=O)N[C@H]1c1ccc(C#N)nc1`, the activity change, negative = cytotoxicity in assay [1] was -2.98% [at 9.29 µM].

`C=C1C(OC(C)=O)CCC2(C)CC3(OC)OC(=O)C(C)=C3CC12` (configuration not stated): the Potency result in assay [1] was “inactive”.

Consider `CN(C)C/C=C/C(=O)Nc1cc2c(Nc3ccc(F)c(Cl)c3)ncnc2cc1OC1CCOC1` (configuration not stated), for which the Potency in assay [1] was 14600 nM (active).

On to `COC(=O)CC1CC(c2ccc(O)cc2)=NO1` (configuration not stated), for which the Potency result in assay [1] is “inactive”.

Take `C=C[C@H]1[C@H](O[C@@H]2O[C@H](CO)[C@@H](O)[C@H](O)[C@H]2O)OC=C(C(=O)OC)[C@H]1CC(=O)O`: in assay [1], the Potency entry was “inactive”.

In the case of `CC(=O)OC[C@@]12C(=O)C[C@@H](C)[C@]3(C[C@@H](c4ccoc4)O[C@H]3OC(C)=O)[C@H]1CCC[C@]21CO1`, in assay [1], the Potency result was “inactive”.

For `COc1ccc(C2(O)CCC(N3CC[C@@H](NC(=O)CNC(=O)c4cccc(C(F)(F)F)c4)C3)CC2)cn1` (some centres not stated), in assay [1], the Potency entry is “inactive”.

`Cc1cc(C)nc(NS(=O)(=O)c2ccc(NC(=S)NC(=O)COc3ccc(Br)cc3Cl)cc2)n1`: the Potency entry in assay [1] was “inactive”.

With `C=C(C)C1CCC2(C(=O)O)CCC3(C(=O)O)C(CCC4C5(C)CCC(O)C(C)(C(=O)O)C5CCC43C)C12` (configuration not stated), the Potency result in assay [1] was “inactive”.

As for `C=CCC1=C[C@]2(OC)[C@H](C)[C@@H](c3ccc(O)c(OC)c3)O[C@]2(OC)CC1=O`, the Potency result in assay [1] is “inactive”.

`CCOCCOC(=O)/C=C/c1ccc(OC)cc1`: the Potency entry in assay [2] is “inactive”. In addition, the call in assay [3] was inactive.

On to `CN[C@H](C(=O)N[C@H](C(=O)N(C)[C@H](/C=C(\C)C(=O)O)C(C)C)C(C)(C)C)C(C)(C)c1ccccc1`, for which the Potency in assay [1] is 18.4 nM (active).

Regarding `CCC(C(=O)O)c1ccc(N2Cc3ccccc3C2=O)cc1` (configuration not stated), the Potency entry in assay [2] was “inactive”. The molecule was classed as inactive in assay [3].

Turning to `CCCC1(c2ccccc2)NC(=O)N(CC(=O)N(C)Cc2c(F)cccc2Cl)C1=O` (configuration not stated), the Potency result in assay [1] was “inactive”.

Source of the values: PubChem BioAssay (NCATS).
